# Assay results reported in ChEMBL document CHEMBL1961873, “Compounds: GSK PKIS; Assays: Nanosyn kinase panel” (2012).
# Tests used:
# [1] = biological target: Protein kinase C gamma type (Homo sapiens) (UniProt P05129); conditions: at 1 µM;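 note: each value is an averaged percent inhibition of the enzyme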
# [2] = biological target: T1, Protein kinase C iota type (Homo sapiens) (UniProt P41743); conditions: at 0.1 µM
# T1 sequence (whole entry): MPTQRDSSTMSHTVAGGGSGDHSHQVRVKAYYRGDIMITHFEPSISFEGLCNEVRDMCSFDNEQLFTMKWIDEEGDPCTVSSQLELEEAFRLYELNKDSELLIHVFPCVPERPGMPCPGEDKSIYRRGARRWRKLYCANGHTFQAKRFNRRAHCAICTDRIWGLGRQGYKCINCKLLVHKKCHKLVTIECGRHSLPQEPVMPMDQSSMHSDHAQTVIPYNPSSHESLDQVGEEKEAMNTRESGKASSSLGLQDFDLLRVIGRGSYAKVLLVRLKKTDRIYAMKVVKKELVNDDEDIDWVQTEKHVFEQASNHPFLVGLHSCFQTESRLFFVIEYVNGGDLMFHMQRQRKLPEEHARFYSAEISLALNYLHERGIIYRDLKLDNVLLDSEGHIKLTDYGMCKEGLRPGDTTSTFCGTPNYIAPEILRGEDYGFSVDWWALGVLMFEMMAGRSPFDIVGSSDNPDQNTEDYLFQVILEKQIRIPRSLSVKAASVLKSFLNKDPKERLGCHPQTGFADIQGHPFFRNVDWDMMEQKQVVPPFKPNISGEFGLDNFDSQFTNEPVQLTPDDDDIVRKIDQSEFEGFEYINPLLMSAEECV
# [3] = biological target: T1, Protein kinase C iota type (Homo sapiens); conditions: at 1 µM
# [4] = biological target: Protein kinase C theta type (Homo sapiens) (UniProt Q04759); conditions: at 0.1 µM
# [5] = biological target: Protein kinase C theta type (Homo sapiens) (UniProt Q04759); conditions: at 1 µM
# [6] = biological target: Protein kinase C beta type (Homo sapiens) (UniProt P05771); conditions: at 0.1 µM
# [7] = biological target: Protein kinase C beta type (Homo sapiens) (UniProt P05771); conditions: at 1 µM
# [8] = biological target: T2, Serine/threonine-protein kinase D1 (Homo sapiens) (UniProt Q15139); conditions: at 0.1 µM
# T2 sequence (whole entry): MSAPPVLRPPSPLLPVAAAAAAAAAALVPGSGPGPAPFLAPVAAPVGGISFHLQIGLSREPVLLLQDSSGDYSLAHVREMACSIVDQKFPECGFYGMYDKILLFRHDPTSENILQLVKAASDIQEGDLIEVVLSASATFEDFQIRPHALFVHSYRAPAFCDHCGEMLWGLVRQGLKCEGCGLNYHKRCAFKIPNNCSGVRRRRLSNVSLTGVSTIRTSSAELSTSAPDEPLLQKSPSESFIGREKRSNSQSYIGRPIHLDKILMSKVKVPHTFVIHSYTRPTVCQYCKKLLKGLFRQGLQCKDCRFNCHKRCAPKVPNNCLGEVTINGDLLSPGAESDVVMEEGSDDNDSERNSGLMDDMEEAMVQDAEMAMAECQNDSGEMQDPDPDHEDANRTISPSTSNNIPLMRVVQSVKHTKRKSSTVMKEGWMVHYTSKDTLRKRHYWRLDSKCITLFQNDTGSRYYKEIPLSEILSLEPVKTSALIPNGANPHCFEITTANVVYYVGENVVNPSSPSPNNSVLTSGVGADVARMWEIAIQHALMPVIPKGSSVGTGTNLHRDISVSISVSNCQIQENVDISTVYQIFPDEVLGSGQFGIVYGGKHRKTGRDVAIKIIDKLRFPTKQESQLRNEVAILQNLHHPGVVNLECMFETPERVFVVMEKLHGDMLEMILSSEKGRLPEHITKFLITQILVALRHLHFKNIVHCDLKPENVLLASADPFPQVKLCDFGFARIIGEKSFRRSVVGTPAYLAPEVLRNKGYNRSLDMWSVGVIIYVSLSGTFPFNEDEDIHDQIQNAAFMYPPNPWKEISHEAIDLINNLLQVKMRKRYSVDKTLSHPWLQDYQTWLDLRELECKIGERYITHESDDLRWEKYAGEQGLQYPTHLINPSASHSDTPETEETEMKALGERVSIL
# [9] = biological target: T2, Serine/threonine-protein kinase D1 (Homo sapiens); conditions: at 1 µM
# [10] = biological target: T3, Serine/threonine-protein kinase D2 (Homo sapiens) (UniProt Q9BZL6); conditions: at 0.1 µM
# T3 sequence (whole entry): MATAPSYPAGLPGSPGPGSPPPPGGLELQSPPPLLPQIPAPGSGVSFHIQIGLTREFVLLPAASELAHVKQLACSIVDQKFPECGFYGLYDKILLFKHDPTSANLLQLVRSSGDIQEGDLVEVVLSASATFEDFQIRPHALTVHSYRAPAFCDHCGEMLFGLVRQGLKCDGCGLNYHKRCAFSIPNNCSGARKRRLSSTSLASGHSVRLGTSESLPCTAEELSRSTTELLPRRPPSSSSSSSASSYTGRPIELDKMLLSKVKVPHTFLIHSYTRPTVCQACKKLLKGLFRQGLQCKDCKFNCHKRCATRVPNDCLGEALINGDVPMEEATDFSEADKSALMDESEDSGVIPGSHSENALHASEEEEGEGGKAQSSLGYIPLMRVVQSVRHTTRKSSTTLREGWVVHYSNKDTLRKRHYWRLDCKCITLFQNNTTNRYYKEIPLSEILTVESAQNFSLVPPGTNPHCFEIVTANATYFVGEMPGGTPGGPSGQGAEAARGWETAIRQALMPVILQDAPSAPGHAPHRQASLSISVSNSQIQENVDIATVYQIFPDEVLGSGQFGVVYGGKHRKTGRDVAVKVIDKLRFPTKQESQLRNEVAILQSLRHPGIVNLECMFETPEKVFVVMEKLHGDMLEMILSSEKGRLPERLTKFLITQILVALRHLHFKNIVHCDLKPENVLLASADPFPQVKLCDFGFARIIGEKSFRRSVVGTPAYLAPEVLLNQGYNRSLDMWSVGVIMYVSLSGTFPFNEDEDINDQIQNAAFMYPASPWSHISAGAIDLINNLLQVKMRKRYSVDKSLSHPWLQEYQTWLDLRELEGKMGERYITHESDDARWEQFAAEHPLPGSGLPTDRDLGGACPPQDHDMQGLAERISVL
# [11] = biological target: T3, Serine/threonine-protein kinase D2 (Homo sapiens); conditions: at 1 µM
# [12] = biological target: T4, Serine/threonine-protein kinase D3 (Homo sapiens) (UniProt O94806); conditions: at 0.1 µM
# T4 sequence (whole entry): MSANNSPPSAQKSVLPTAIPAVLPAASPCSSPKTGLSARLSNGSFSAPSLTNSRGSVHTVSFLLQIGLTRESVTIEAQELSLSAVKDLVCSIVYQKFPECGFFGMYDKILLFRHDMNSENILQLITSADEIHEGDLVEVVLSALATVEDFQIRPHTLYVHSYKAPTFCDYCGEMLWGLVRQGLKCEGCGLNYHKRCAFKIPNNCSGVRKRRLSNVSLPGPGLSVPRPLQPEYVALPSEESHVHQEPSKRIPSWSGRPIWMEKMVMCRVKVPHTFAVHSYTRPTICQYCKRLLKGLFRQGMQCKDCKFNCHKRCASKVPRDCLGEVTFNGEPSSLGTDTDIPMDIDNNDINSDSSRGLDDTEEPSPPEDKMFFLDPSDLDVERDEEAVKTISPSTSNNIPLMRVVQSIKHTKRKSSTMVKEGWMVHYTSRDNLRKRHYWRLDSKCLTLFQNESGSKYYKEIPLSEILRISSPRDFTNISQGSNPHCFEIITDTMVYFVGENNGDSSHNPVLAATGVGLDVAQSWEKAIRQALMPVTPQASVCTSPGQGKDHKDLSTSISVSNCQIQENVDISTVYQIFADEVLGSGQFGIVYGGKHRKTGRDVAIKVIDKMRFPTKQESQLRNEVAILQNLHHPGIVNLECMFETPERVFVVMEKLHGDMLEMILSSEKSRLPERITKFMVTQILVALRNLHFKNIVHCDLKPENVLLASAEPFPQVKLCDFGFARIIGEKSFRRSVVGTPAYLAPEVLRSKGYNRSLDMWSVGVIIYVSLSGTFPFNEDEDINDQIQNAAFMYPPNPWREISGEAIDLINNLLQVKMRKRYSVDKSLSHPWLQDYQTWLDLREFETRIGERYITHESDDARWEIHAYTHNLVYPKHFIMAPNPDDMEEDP
# [13] = biological target: T4, Serine/threonine-protein kinase D3 (Homo sapiens); conditions: at 1 µM
# [14] = biological target: T5, cGMP-dependent protein kinase 1 (Homo sapiens) (UniProt Q13976); conditions: at 0.1 µM
# T5 sequence (whole entry): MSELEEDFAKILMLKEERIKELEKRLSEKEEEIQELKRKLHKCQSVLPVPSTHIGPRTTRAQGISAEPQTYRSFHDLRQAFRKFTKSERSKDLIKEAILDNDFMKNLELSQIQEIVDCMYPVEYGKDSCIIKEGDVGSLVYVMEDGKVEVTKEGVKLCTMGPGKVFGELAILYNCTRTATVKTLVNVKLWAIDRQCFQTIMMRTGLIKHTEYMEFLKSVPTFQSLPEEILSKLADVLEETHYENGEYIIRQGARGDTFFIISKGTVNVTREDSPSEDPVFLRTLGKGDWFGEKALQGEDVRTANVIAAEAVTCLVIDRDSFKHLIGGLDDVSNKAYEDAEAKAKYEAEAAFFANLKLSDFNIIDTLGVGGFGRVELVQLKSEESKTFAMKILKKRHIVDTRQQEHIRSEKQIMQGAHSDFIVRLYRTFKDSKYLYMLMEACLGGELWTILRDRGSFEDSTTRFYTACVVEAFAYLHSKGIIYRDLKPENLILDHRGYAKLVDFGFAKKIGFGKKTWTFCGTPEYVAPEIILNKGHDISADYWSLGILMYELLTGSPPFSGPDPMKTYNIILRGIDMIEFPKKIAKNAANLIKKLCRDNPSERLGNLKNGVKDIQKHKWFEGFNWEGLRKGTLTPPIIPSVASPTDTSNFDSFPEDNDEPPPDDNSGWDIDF
# [15] = biological target: T5, cGMP-dependent protein kinase 1 (Homo sapiens); conditions: at 1 µM
# [16] = biological target: T6, cGMP-dependent protein kinase 2 (Homo sapiens) (UniProt Q13237); conditions: at 0.1 µM
# T6 sequence (whole entry): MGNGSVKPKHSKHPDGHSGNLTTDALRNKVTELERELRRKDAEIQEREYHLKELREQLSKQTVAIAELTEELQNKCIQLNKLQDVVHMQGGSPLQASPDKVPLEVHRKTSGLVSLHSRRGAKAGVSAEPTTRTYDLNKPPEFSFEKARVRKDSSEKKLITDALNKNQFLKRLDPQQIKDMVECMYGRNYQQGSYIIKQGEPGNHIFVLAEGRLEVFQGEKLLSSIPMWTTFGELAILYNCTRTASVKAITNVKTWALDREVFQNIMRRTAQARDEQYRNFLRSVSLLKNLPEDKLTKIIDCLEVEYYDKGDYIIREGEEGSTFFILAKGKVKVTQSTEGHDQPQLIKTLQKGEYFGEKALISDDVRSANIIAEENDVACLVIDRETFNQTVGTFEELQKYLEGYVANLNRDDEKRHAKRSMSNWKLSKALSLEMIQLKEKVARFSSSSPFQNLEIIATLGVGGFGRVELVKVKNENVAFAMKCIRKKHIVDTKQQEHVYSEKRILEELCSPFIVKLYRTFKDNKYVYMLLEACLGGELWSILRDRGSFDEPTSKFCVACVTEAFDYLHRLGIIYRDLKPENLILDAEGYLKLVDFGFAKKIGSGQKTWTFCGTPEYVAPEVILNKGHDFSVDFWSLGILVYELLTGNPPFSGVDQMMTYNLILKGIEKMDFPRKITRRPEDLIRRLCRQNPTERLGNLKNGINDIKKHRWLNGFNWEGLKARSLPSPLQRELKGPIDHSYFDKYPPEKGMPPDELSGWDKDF
# [17] = biological target: T6, cGMP-dependent protein kinase 2 (Homo sapiens); conditions: at 1 µM
# [18] = biological target: T7, cAMP-dependent protein kinase catalytic subunit PRKX (Homo sapiens) (UniProt P51817); conditions: at 0.1 µM
# T7 sequence (whole entry): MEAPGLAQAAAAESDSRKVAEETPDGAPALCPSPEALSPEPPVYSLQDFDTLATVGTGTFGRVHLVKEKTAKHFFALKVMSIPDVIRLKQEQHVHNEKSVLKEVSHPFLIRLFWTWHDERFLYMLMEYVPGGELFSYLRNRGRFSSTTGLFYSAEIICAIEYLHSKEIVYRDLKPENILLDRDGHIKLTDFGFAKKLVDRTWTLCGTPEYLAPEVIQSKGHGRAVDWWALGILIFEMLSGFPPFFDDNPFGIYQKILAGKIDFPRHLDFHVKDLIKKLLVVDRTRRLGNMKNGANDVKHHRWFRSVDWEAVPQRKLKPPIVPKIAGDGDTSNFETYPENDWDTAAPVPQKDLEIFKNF
# [19] = biological target: T7, cAMP-dependent protein kinase catalytic subunit PRKX (Homo sapiens); conditions: at 1 µM
# [20] = biological target: Rho-associated protein kinase 1 (Homo sapiens) (UniProt Q13464); conditions: at 0.1 µM;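 note: values are mean percent inhibition of ROCK1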
# Chain of Rho-associated protein kinase 1 (Homo sapiens) (Q13464 2-1354 limits assumed): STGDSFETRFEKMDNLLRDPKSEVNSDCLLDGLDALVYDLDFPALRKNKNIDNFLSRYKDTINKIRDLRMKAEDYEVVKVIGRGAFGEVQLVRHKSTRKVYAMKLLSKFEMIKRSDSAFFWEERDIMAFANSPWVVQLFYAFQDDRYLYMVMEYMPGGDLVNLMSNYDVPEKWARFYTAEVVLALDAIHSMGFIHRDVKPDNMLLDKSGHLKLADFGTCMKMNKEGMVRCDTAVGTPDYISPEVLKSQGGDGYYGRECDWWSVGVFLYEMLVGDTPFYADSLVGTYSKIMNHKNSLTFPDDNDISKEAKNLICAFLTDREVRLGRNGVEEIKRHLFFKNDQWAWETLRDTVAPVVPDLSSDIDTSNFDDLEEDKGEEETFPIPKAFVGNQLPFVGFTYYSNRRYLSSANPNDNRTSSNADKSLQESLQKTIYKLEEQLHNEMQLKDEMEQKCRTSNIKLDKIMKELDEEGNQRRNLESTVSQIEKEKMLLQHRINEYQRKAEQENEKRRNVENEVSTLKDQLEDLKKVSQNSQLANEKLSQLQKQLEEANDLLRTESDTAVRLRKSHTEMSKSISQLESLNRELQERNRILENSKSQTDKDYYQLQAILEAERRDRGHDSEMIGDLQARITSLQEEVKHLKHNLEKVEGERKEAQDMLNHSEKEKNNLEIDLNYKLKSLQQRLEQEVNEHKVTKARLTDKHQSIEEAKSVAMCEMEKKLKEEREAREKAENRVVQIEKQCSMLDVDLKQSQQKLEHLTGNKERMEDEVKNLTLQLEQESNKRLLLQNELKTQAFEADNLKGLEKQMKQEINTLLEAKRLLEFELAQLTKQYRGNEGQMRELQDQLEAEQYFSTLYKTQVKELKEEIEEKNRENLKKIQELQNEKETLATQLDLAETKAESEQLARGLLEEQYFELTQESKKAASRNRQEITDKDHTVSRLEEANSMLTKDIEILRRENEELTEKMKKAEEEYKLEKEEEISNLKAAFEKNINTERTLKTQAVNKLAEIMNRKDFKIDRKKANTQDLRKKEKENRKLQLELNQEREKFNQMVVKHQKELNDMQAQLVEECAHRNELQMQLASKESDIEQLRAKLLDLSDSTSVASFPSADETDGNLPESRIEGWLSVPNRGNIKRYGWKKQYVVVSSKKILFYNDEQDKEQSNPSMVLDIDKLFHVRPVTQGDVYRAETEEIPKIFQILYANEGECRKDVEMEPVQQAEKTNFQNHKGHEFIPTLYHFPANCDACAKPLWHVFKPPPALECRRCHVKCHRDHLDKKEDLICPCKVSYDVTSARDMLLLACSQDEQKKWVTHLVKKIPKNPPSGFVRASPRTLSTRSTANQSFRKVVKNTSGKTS
# Chain of Protein kinase C theta type (Homo sapiens) (Q04759 whole entry, looked up): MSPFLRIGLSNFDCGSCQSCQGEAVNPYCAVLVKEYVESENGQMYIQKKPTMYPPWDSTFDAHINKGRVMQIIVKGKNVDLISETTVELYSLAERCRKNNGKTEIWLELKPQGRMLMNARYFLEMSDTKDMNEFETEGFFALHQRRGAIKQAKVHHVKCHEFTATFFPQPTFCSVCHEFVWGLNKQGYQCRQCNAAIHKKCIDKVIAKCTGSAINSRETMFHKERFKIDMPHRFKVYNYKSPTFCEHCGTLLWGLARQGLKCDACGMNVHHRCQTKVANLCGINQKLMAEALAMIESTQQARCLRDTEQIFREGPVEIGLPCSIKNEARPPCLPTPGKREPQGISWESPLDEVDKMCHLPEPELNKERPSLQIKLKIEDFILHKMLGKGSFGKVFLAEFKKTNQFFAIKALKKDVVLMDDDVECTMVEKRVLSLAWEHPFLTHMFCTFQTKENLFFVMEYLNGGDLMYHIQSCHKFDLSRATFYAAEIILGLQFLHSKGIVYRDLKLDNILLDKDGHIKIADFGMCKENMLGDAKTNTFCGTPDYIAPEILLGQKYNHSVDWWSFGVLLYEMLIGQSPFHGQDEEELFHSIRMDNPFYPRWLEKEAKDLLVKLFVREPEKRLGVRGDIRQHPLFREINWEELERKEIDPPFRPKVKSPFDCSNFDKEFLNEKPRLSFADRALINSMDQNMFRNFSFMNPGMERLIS
# Chain of Protein kinase C beta type (Homo sapiens) (P05771 2-671 limits assumed): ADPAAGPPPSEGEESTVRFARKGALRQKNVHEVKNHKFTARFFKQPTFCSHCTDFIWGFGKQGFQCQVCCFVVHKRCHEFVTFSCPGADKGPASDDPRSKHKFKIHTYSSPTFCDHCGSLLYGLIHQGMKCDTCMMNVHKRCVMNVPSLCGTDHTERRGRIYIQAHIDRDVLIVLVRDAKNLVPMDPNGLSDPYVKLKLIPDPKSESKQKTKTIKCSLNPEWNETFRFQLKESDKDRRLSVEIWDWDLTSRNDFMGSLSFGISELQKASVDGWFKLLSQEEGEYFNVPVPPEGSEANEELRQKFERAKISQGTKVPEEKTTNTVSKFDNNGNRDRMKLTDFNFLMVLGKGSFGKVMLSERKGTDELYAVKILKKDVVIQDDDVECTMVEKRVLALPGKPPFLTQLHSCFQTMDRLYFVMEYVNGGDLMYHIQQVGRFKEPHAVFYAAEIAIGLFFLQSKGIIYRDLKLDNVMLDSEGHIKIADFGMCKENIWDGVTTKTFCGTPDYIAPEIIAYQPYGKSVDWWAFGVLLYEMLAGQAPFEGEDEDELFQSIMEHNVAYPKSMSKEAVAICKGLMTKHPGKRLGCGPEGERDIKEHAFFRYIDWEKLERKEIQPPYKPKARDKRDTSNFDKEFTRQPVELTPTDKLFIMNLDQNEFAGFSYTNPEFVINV
structure (smiles),measurement,setting,value
O=C1NC(=O)C(c2ccc(Cl)cc2)=C1Nc1ccc(Cl)c(C(=O)O)c1,inhibition,[1],1.73%
same,inhibition,[2],0.12%
same,inhibition,[3],3.71%
same,inhibition,[4],-0.99%
same,inhibition,[5],-0.44%
same,inhibition,[6],-0.73%
same,inhibition,[7],3.47%
same,inhibition,[8],-1.33%
same,inhibition,[9],0.04%
same,inhibition,[10],-1.08%
same,inhibition,[11],-0.34%
same,inhibition,[12],-1.37%
same,inhibition,[13],-0.38%
same,inhibition,[14],-0.49%
same,inhibition,[15],-0.47%
same,inhibition,[16],-1.52%
same,inhibition,[17],-0.68%
same,inhibition,[18],-1.61%
same,inhibition,[19],-1.33%
same,inhibition,[20],-0.15%
